NPSR antagonist = qHTS Assay for Antagonists of the Neuropeptide S Receptor: cAMP Signal Transduction | 220,000 compounds, 1% hits | Q6W5P4 | CHO-NPSR cells, cAMP TR-FRET, antagonist mode | Potency, µM (titrated, usually from 38.3 µM), inactives show at the top dose activity change, negative = inhibition, usual class: inhibitors | AID 1461, 2008; further: potency means the concentration at half of the fitted maximal effect; on the % scale 0 is the no-effect control and ±100 the full control effect; nearly all actives have a fitted effect of over 50% in size
Target sequence (Q6W5P4 whole entry, looked up): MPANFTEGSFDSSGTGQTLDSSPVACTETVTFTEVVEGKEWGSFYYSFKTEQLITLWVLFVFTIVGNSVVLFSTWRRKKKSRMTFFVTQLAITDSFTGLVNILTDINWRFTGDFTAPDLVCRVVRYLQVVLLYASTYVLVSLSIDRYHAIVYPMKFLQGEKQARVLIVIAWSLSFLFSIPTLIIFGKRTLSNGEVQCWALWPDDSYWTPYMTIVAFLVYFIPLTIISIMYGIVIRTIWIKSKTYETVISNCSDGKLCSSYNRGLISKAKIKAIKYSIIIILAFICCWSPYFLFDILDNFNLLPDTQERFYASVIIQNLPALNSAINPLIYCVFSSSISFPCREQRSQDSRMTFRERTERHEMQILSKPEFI
PNC inhibitor = High Content Assay for Compounds that inhibit the Assembly of the Perinucleolar Compartment. PC3M PTB-GFP, PNC prevalence imaging, 16 h; stronger effect = lower value. activity change (PNC), negative = inhibition, % at 10 µM. 140,000 compounds, 3.1% hits. AID 2417, 2010;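 active means readout at or below -70, meaning at least 70% loss of cells showing the perinucleolar compartment, a nuclear body marking cancer cells; inconclusive means readout between -30 and a set limit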;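 further: plate controls were DMSO wells for no effect and camptothecin positive control wells for full effect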
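PC3M cells stably expressing PTB-GFP, 750–1000 cells/well, treated 16 h at 37 °C with compound (23 nl of library stock), in duplicate. After paraformaldehyde fixation and Hoechst stain, imaged at 20x; PNC prevalence scored by image analysis.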
12-hLO inh = qHTS Assay for Inhibitors of 12-hLO (12-human lipoxygenase). 150,000 compounds, 0.12% hits. purified 12-hLO, xylenol orange hydroperoxide absorbance. Potency, µM (highest dose often 57.1 µM), for the others: at the top dose activity change, negative = inhibition, actives largely listed as inhibitors; further: potency means the concentration at half of the fitted maximal effect; on the % scale 0 is the no-effect control and ±100 the full control effect; nearly all actives have a fitted effect of over 55% in size
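Hydroperoxide formation by human 12-lipoxygenase from 40 uM arachidonic acid was followed colorimetrically via ferric-xylenol orange complex, using the 573/405 nm absorbance ratio. Enzyme concentration was 150 nM, with 30 min reaction at room temperature.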
IMPase inh = qHTS Assay for Identifying the Cell-Membrane Permeable IMPase Inhibitors; CHO-M1 cells, IP1 accumulation, HTRF TR-FRET ratio; 120,000 tested, under 10 active; AID 901, 2007; inhibition (IP1 accumulation), % at 46.1 µM; Inositol monophosphatase 1 (Rattus norvegicus), P97697; active means well fitted curve in the direction sought with a large enough effect in the signal ratio, not every such curve was filed as active; inconclusive means small, poorly fitted or top-dose-only effect, or a change in a side signal; inactive means no such curve, though single readings can be large or run the other way; the % refers to the signal ratio;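 further: cells stimulated with carbachol in lithium chloride buffer; plate controls were DMSO basal wells for no effect and reference inhibitor wells for full effect; higher means more IMPase inhibition seen as more IP1 and lower FRET ratio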
Target sequence (P97697 whole entry, looked up): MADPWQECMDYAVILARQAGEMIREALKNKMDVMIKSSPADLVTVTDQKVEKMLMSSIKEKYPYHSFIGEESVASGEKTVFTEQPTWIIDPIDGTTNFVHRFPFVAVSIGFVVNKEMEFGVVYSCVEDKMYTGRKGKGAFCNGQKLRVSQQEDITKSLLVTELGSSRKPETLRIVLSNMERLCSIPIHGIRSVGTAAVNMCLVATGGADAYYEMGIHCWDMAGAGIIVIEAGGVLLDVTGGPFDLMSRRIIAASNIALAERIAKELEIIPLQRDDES
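Elevated IP1 in lysates lowers TR-FRET signal (665/620 ratio and 620 channel reported). Cells were CHO-M1, given carbachol (50 uM as added) plus 50mM LiCl, pH 7.4, 30 min, 37C; compounds titrated up to 46 uM; AC50 by Hill equation.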
HTT aggregate = qHTS Multiplex Assay to Identify Dual Action Probes in a Cell Model of Huntington: Aggregate Formation (GFP); Potency, µM (doses to about 46.1 µM), for inactives: at the highest dose activity change, negative = inhibition, hits mostly inhibitors; AID 1688, 2009; 220,000 compounds, 1.1% hits; PC12 HttQ103-GFP aggregates, Acumen cytometry, 40 h; further: potency means the concentration at half of the fitted maximal effect; on the % scale 0 is the no-effect control and ±100 the full control effect; nearly all actives have a fitted effect of over 60% in size
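Huntingtin Q103 exon 1–GFP aggregates in induced PC12 cells (100 nM tebufenozide) were quantified by cytometry from lysates, with compounds dosed in titration.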
HTT cytoprotect = qHTS Multiplex Assay to Identify Dual Action Probes in a Cell Model of Huntington: Cytoprotection (ATP); 230,000 compounds, 0.14% hits; PC12 HTT-Q103 induced, cytoprotection, ATP luminescence, 40 h; Potency, µM (titrated, usually from 56.4 µM), for inactives: cytoprotection (ATP increase), actives largely listed as activators; AID 1471, 2008; further: potency means the concentration at half of the fitted maximal effect; % of control where 0% means no effect; nearly all actives have a fitted effect of over 45% in size
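Rat PC12, Q103 Htt exon1-GFP fusion, ecdysone promoter; tebufenozide inducer 100 nM final; compound titration; qHTS, 1500 cells/well; ATPlite luminescent read.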
Starred values were filed as active, the others as inactive; ? = inconclusive; nt = no result given; [ ] = another dose, or the depositor's remark. Compounds with a hit are over-represented: about 3.3% of the library has one in this group of screens. Unless noted, the call rests on the fitted dose curve; in most records, active means well fitted curve in the direction sought with a large enough effect; inconclusive means small, poorly fitted or top-dose-only effect, or another doubt; inactive means no such curve, though single readings can be large; an effect the other way counts as inactive or inconclusive.

SMILES	NPSR antagonist	PNC inhibitor	12-hLO inh	IMPase inh	HTT aggregate	HTT cytoprotect
CN(C)S(=O)(=O)c1cccc(-c2nn(-c3ccccc3)cc2/C=C2\SC(=S)NC2=O)c1	7.9µM*	31	-8%	13	?	7%[10 µM]
Cc1cccc(/C=C(\c2nc3ccccc3[nH]2)S(=O)(=O)c2ccccc2)c1	7.9µM*	-82*	-2%	20	?	?
CCOC(=O)c1sc(N/N=C/c2ccccc2)nc1C	-6%	28	-3%	nt	2%	34%[10 µM]
CN(C)CCCN1CCC2(CCC(C(C)(C)C)CC2)CC1	nt	nt	-1%[11.4 µM]	nt	nt	14%[10 µM]
COc1ccc(N2C(=S)NC3CS(=O)(=O)CC32)cc1 (stereo not drawn)	-25%	nt	nt	nt	18%[9.22 µM]	-7%[10 µM]
COc1ccc(-n2cc(-c3ccc(OC(F)F)cc3)[n+]3c2CCCCC3)cc1	-2%	nt	nt	nt	16µM*	-5%[10 µM]
COc1ccccc1N1CCN(CC(O)COc2ccc(C)cc2C(C)(C)C)CC1 (stereo not drawn)	nt	nt	nt	1	nt	nt
NC(=O)c1sc2nc(-c3ccccc3)c3c(c2c1N)CCCC3	-21%	nt	nt	nt	6.3µM*	-32%
O=C(CCc1ccccc1)N1CCN(c2ccccn2)CC1	3%	-23	-1%	nt	-8%	nt
CNC(=S)c1cc(C(C)(C)C)c(O)c(C(C)(C)C)c1	11%[7.67 µM]	nt	nt	nt	-11%[9.22 µM]	2%[10 µM]
Nc1nc(SC/C=C\c2ccccc2)c2[nH]cnc2n1	nt	nt	1%[11.4 µM]	nt	nt	-12%[10 µM]
CCCn1c(CNc2ccc(Br)cc2)nc2ccccc21	-11%[46.1 µM]	11	0%	6	11µM*	-13%
CCN(CC)CCNC(=O)c1c(O)c2cc(OC)c(OC)cc2[nH]c1=O	-1%	-119*	6%	-2	13%	-1%[10 µM]
CCNC(=S)NS(=O)(=O)c1ccc(C)cc1	1%[46.1 µM]	-85*	1%	-7	4%	16%[10 µM]
Cc1cccc(-n2c(SCC(=O)Nc3ncc(Cl)cc3Cl)nc3ccccc32)c1	?	-108*	1%	6	-3%	-8%[10 µM]
CO[C@]12C(COC(N)=O)C3=C(C(=O)C(C)=C(N)C3=O)N1CC1NC12 (stereo partly drawn)	nt	nt	0%	nt	13µM*	-289%
Cc1cccc(NC(=O)c2ccc(S(=O)(=O)C(F)F)cc2)c1C	1%	-100*	-4%	nt	?	-17%[10 µM]
Cn1c(=O)c2c(nc(Oc3ccc(-c4ccccc4)cc3)n2C)n(C)c1=O	5%[46.1 µM]	?	11%	-8	2.8µM*	-11%
O=C(N/N=C(\c1ccccc1)c1ccccn1)c1cccc([N+](=O)[O-])c1	-47%	nt	nt	nt	6.3µM*	-139%
CN(C)c1ccc(C(=C2C=CC(=[N+](C)C)C=C2)c2c(O)c(S(=O)(=O)O)cc3cc(S(=O)(=O)O)ccc23)cc1	nt	nt	3%[11.4 µM]	nt	nt	-7%[10 µM]
Cc1ccc(C(=O)N2CCN=C2SCc2ccc([N+](=O)[O-])cc2)cc1C	-19%	nt	nt	nt	11%	-8%
Cc1cccc(N2CCN(C(=O)c3cn(C4CCCCC4)c(=O)c4c3c3ccccc3n4C)CC2)c1C	nt	nt	nt	1	nt	nt
Cc1cnc(CNc2nc(-c3ccc(C(=O)N(C)C)cc3)nc3ccccc23)cn1	nt	nt	5%	nt	nt	-48%
CC1(C)CC2(CCO1)OC(=O)CC2C(=O)Nc1ccccc1Cl (stereo not drawn)	-23%	nt	nt	nt	10%[9.22 µM]	17%[10 µM]
CCC(C)NC(=O)CCSCCC(=O)NC(C)CC (stereo not drawn)	-23%	-104*	0%	nt	-10%	nt
SMILES	NPSR antagonist	PNC inhibitor	12-hLO inh	IMPase inh	HTT aggregate	HTT cytoprotect
CC1=CC(=O)c2ccccc2C1=O	8%	-25	-11%	20[20.6 µM]	-97%	-368%
CC1CCN(CC(O)COCCOc2ccc(Br)cc2)CC1 (stereo not drawn)	13%	-12	-1%	1	-9%	21%[10 µM]
COc1ccccc1CNC(=O)C1CC(=O)N(C2CCCC2)C1 (stereo not drawn)	-1%[46.1 µM]	-19	0%	0	5%	4%
CN(C)CCOc1nc(-c2ccccc2)nc2c1oc1ccccc12	16%[46.1 µM]	?	3%	5	22µM*	-44%
O=C(CCl)N(c1ccccc1)c1ccccc1	?	nt	nt	nt	10µM*	-187%
CC(=O)C1(O)Cc2c(O)c3c(c(O)c2C(OC2CC(N)C(O)C(C)O2)C1)C(=O)c1c(O)cccc1C3=O (stereo not drawn)	nt	nt	nt	nt	1µM*	-24%
COc1ccc(CCn2c(NN)nc3c2c(=O)[nH]c(=O)n3C)cc1	0%	nt	nt	nt	4%[9.22 µM]	-6%[10 µM]
COc1ccccc1C1CN(c2ccc(F)cc2F)N=C1c1cccs1 (stereo not drawn)	-10%[46.1 µM]	-94*	-17%	-26	-1%[9.22 µM]	-6%
COc1cc(/C=C2/C(=O)NN(c3cccc(F)c3)C2=O)ccc1OC(=O)c1ccco1	?	-81*	-4%	2	8%	7%[10 µM]
O=C(Cc1ccccc1)N/N=C/c1cc(Br)cc(Cl)c1O	-50%	nt	nt	nt	?	nt
CC1C/C(=C/c2cccs2)C(=O)/C(=C/c2cccs2)C1 (stereo not drawn)	-17%	-113*	-5%	nt	20%	nt
O=[N+]([O-])c1cc(/C=N\Nc2nccs2)ccc1O	2.5µM*	-11	-11%	5	-20%	-36%
Cn1c(=O)c2ncn(CC(=O)NC3CCCCCC3)c2n(C)c1=O	3%[46.1 µM]	?	-9%	0	-6%	-10%
Nc1nonc1-c1nc2ccccc2n1CC(=O)Nc1cccc(Cl)c1Cl	nt	nt	nt	-8	nt	nt
CC(C)C[C@H](NC(=O)c1nc[nH]c1C(=O)NCCCCCNC(=O)OC(C)(C)C)C(=O)OC(C)(C)C	?	nt	nt	nt	3%[9.22 µM]	-18%[10 µM]
O=C(O)CCCN1C(=O)/C(=C\c2ccco2)SC1=S	33%	nt	nt	nt	22%[9.22 µM]	10%[10 µM]
C#CCCCO/N=C1/C[C@@H](O)[C@@H](O)[C@@H]2[C@@H]3C(=O)N(Cc4ccccc4)C(=O)[C@H]3CC[C@H]12	nt	nt	nt	nt	nt	-1%[10 µM]
C=CCNC(=O)c1ccccc1NC(=O)c1ccccc1SC	10%	nt	nt	nt	12%	-32%
CC(=O)N(C(C)=O)c1ncc2c([nH]c3ccccc32)c1C#N	-19%[46.1 µM]	?	3%	7	3.2µM*	-5%

Assay outcomes (PubChem BioAssay)
